Experimental data: PubChem BioAssay
Activity calls are given as the source filed them.

Columns and labels:
[1] = binders of probe aFSTL3 on microarray, primary screen, stem cell growth factor project, biochemical, small-molecule microarray, fluorescence 635/667 (AID 1064); conditions: higher = more signal;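 further: measures binding of the biotinylated anti-FSTL3 antibody to printed compounds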
[2] = binders from COS7 lysate, DM2A8 probe, primary screen, torsin A project, cell lysate, small-molecule microarray, fluorescence 635/667 (AID 1065); conditions: higher = more signal, COS7 lysate expressing mutant human TOR1A
[3] = binders of probe aFGF2 on microarray, primary screen, stem cell growth factor project, biochemical, small-molecule microarray, fluorescence 635/667 (AID 1067); conditions: higher = more signal;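 further: measures binding of biotinylated aFGF2 protein to printed compounds on slides; z-score merges feature fluorescence and signal-to-noise across triplicate slides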
[4] = binders of probe aFGF10 on microarray, primary screen, stem cell growth factor project, biochemical, small-molecule microarray, fluorescence 635/667 (AID 1071); conditions: higher = more signal;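 further: score merges 667 nm spot intensity and signal to noise from triplicate slides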
[5] = target: Neurogenic locus notch homolog protein 2 (Homo sapiens) (UniProt Q04721); experiment: Notch2 binders on small-molecule microarrays, primary screen, biochemical, small-molecule microarray, 635 nm fluorescence, stem cell growth factors (AID 1073); conditions: Notch2 binding, higher = more signal
[6] = target: Pro-neuregulin-1, membrane-bound isoform (Homo sapiens) (UniProt Q02297); experiment: NRG1 binders on small-molecule microarrays, primary screen, psychiatric disease protein project, biochemical, small-molecule microarray, fluorescence 635/667 (AID 1075); conditions: NRG1 binding, 635 nm fluorescence, higher = more signal;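 further: score combines 667 nm spot fluorescence with signal to noise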
Chain of Pro-neuregulin-1, membrane-bound isoform (Homo sapiens) (Q02297 whole entry, looked up, the tested form may be a part, canonical isoform): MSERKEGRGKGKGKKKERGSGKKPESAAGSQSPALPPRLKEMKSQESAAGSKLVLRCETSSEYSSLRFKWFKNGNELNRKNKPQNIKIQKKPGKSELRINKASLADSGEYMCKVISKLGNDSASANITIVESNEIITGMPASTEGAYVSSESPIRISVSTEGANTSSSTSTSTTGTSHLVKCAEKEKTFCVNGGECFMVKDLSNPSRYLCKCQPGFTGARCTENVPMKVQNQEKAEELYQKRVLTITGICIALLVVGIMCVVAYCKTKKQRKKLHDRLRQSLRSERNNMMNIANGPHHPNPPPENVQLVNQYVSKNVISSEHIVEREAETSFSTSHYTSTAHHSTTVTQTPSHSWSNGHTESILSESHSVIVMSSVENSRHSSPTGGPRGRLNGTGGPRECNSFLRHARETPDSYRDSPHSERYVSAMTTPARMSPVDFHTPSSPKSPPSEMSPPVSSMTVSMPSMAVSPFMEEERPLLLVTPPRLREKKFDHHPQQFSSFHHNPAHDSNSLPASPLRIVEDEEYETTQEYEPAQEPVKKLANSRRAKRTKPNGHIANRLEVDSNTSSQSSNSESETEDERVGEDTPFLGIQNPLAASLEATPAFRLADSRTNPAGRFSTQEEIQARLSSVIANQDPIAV

[7] = test system: Neuregulin-1 EGF-like domain; experiment: binders of neuregulin-1 EGF-like domain, primary screen, biochemical, small-molecule microarray, 635 nm fluorescence (AID 1081); conditions: small-molecule microarray binding, higher = more signal;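 further: binding of the protein to compounds printed on small-molecule microarray slides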
[8] = FRG1 promoter luciferase signal modulators, primary screen, FRG1 inhibition for FSHD, cell-based, C2C12 myotubes, firefly/Renilla luciferase, luminescence (AID 1084); conditions: higher = more signal, called active from +8 up or from −8 down
[9] = binders of probe aFST on microarray, primary screen, stem cell growth factor project, biochemical, small-molecule microarray, fluorescence 635/667 (AID 1086); conditions: higher = more signal;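 further: score merges 667 nm fluorescence with signal-to-noise of each printed compound spot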
[10] = binders of probe aHhip on microarray, primary screen, stem cell growth factor project, biochemical, small-molecule microarray, fluorescence 635/667 (AID 1087); conditions: higher = more signal;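 further: score merges spot fluorescence at 667nm with spot signal to noise ratio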
[11] = test system: PRMT1 (protein arginine N-methyltransferase 1); experiment: PRMT1 binders on small-molecule microarrays, primary screen, biochemical, small-molecule microarray, 635 nm fluorescence (AID 1088); conditions: small-molecule microarray binding, higher = more signal;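 further: binding of Prmt1 protein to compounds spotted on small-molecule microarray slides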
[12] = yeast growth modulation, basal conditions, primary screen, YJM789 clinical isolate, OD600, 24 h (AID 1089);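 further: growth of clinical yeast isolate S. cerevisiae YJM 789 seeded 1000 cells per well; test concentration not given here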; conditions: S. cerevisiae YJM789 growth, higher = more signal, called active from +8 up or from −8 down
[13] = fission yeast growth modulation, primary screen, strain 972, OD600, 24 h, no modulator (AID 1090);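 further: basal condition with compound alone and no growth modifier present; test concentration not given here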; conditions: S. pombe 972 growth, higher = more signal, called active from +8 up or from −8 down
[14] = S. cerevisiae growth modulation with rapamycin, primary screen, strain BY4716, OD600, 96 h (AID 1091); conditions: higher = more signal, called active from +8 up or from −8 down; further: test concentration not given here
[15] = target: Torsin-1A-interacting protein 2 (Homo sapiens) (UniProt Q8NFQ8); experiment: LULL1 binders on small-molecule microarray, primary screen, cell lysate, human LULL1 lysate, 635/667 nm fluorescence (AID 1092); conditions: hLULL1 lysate binding, 635 nm fluorescence, higher = more signal;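 further: probe is lysate of COS7 cells overexpressing human LULL1; score merges per-feature 667 nm fluorescence with signal-to-noise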
Chain of Torsin-1A-interacting protein 2 (Homo sapiens) (Q8NFQ8 whole entry, looked up): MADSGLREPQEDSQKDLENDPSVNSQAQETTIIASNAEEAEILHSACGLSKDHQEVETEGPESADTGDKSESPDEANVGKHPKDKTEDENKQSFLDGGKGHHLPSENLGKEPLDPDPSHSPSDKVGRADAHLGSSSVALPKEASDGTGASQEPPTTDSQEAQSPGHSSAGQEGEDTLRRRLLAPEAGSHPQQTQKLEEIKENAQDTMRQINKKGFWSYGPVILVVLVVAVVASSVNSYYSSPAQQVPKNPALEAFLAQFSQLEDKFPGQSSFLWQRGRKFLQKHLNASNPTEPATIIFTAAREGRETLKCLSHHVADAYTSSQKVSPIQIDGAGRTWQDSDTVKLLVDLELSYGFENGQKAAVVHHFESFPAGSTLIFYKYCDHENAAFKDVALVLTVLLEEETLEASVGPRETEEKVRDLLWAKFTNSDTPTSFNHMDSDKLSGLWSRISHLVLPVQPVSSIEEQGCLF

[16] = E. coli growth modulation, two-sided OD650, primary screen, E. coli filamentation project, strain DRC41, 24 h (AID 1093); conditions: OD650, 24 h, higher = more signal, called active from +8 up or from −8 down;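 further: MC1000 strain lacking acrAB efflux and sulA so SOS filamentation is blocked; test concentration not given here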
[17] = small-molecule microarray binders of probe aLefty2, primary screen, biochemical, biotinylated probe, 635/667 nm fluorescence (AID 1094); conditions: higher = more signal;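 further: score merges spot fluorescence near 667 nm with spot signal-to-noise ratio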
[18] = test system: Noggin (protein binding on small-molecule microarray); experiment: Noggin binders on small-molecule microarray, primary screen, biochemical, 635/667 nm fluorescence (AID 1095); conditions: 635 nm fluorescence, higher = more signal;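 further: score merges 667 nm feature fluorescence with signal to noise over triplicate slides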
[19] = target: Neurogenic locus notch homolog protein 3 (Homo sapiens) (UniProt Q9UM47); experiment: NOTCH3 binders on small-molecule microarray, primary screen, biochemical, 635/667 nm fluorescence (AID 1096); conditions: NOTCH3 binding, 635 nm fluorescence, higher = more signal
Chain of Neurogenic locus notch homolog protein 3 (Homo sapiens) (Q9UM47 whole entry, looked up): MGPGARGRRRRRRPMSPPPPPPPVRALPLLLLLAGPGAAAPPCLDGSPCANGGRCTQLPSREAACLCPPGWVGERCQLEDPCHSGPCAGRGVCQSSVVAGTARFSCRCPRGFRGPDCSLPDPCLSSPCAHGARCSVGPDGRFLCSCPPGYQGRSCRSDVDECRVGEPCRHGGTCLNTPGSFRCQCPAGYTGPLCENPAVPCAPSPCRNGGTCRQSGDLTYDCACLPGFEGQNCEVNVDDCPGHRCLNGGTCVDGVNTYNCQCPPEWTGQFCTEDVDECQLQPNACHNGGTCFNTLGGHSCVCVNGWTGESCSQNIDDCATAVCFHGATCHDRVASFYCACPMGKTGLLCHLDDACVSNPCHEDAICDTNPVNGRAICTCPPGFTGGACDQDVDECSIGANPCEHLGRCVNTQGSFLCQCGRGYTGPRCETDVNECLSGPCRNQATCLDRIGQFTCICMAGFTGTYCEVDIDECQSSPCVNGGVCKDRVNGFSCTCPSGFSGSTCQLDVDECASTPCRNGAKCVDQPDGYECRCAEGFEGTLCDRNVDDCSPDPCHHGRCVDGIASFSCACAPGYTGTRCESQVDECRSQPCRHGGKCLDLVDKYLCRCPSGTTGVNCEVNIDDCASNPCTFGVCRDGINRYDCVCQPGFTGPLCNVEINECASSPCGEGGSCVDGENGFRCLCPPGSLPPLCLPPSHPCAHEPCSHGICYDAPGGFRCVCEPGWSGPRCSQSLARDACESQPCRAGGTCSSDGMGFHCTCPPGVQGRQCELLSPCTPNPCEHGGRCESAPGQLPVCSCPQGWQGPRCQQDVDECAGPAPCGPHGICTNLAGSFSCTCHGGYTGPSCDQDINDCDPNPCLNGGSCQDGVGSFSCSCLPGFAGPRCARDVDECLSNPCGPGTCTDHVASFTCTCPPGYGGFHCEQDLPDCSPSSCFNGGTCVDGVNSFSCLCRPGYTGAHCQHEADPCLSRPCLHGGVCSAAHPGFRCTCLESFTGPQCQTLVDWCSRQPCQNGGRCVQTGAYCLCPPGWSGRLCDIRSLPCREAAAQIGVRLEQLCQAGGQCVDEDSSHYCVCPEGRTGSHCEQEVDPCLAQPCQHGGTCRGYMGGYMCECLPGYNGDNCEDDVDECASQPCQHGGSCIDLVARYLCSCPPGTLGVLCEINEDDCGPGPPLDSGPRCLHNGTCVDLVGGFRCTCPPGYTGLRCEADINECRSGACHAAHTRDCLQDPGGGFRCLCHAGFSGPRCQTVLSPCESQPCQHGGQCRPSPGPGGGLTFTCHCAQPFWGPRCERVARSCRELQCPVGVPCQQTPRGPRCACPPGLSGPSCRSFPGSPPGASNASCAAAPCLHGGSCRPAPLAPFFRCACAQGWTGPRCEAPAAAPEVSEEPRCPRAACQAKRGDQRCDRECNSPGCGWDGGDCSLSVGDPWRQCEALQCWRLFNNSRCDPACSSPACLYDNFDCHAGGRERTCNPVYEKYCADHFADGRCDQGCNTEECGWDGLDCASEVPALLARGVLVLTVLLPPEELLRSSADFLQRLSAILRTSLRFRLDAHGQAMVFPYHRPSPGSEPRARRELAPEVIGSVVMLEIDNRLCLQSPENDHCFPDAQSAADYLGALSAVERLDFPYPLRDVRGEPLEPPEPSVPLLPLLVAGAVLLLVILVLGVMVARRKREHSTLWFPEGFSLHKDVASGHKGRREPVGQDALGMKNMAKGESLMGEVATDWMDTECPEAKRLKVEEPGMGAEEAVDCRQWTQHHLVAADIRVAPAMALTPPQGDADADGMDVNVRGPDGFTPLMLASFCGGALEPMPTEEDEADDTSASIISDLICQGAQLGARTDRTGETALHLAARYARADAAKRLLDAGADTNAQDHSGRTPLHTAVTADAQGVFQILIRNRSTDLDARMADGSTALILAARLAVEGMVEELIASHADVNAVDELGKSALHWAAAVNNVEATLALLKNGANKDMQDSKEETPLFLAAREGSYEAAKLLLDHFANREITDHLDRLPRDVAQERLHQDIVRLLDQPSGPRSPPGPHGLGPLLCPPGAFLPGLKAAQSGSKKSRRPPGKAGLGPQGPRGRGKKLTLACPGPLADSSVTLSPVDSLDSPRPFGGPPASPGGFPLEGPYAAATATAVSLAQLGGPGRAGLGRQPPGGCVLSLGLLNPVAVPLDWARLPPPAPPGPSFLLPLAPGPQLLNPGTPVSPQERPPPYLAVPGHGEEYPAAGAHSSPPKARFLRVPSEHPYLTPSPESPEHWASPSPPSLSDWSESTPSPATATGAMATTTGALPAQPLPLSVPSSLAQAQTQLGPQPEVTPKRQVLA

[20] = small-molecule microarray binders of probe aEGFR, primary screen, biochemical, biotinylated probe, 635/667 nm fluorescence (AID 1097); conditions: higher = more signal;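 further: probe is a biotinylated anti-EGFR antibody binding compounds printed on slides; score combines fluorescence near 667 nm and signal to noise of each spot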

Compound | composite z-score [1] | composite z-score [2] | composite z-score [3] | composite z-score [4] | composite z-score [5] | composite z-score [6] | composite z-score [7] | z-score [8] | composite z-score [9] | composite z-score [10] | composite z-score [11] | z-score [12] | z-score [13] | z-score [14] | composite z-score [15] | z-score [16] | composite z-score [17] | composite z-score [18] | composite z-score [19] | composite z-score [20]
Cc1ccc(N2C(=O)c3ccccc3[C@](C)(C(=O)NCc3ccccc3)[C@@H]2c2ccc(CO)cc2)nc1 | 0.625 | 0.0083 | 0.0898 | -0.369 | -0.378 | 0.64 | 0.635 | 0.101 (inactive) | 0.0665 | 1.07 | 0.596 | 0.34 (inactive) | -0.72 (inactive) | -0.0557 (inactive) | 0.945 | 0.148 (inactive) | 0.0781 | 0.184 | -0.456 | 0.108
CO[C@H]1O[C@H](CO)[C@@H](OC(=O)Nc2cccc(F)c2)[C@H](OC(=O)Nc2ccccc2-c2ccccc2)[C@H]1OC(=O)Nc1ccccc1-c1ccccc1 | -0.24 | 0.368 | 0.0591 | 0.64 | 1.53 | 1.72 | 1.35 | 0.322 (inactive) | 1.36 | -0.247 | 1.54 | -0.455 (inactive) | 2.19 (inactive) | 1.39 (inactive) | 3.08 | -0.158 (inactive) | 0.0361 | 0.928 | 1.06 | -0.0225
Cc1c(NC(=O)/C(C#N)=C/c2ccccc2Cl)c(=O)n(-c2ccccc2)n1C | -0.183 | 0.0711 | -0.009 | 0.0417 | 0.935 | 0.888 | 1.12 | 0.311 (inactive) | 1.27 | -0.139 | 0.315 | -1.06 (inactive) | -1.76 (inactive) | -0.4 (inactive) | 3.03 | 0.245 (inactive) | -0.158 | 0.0603 | 0.259 | 0.0092
COc1ccc([Si](C)(C)[C@H]2[C@H](CC(=O)N3Cc4ccccc4C[C@H]3CO)O[C@@]3(C(=O)N(Cc4ccc(N5C(=O)c6cccc7cccc5c67)cc4)c4ccccc43)[C@@H]2C)cc1 | -0.0494 | 0.245 | -0.0953 | 0.329 | 0.393 | 1.73 | 1.17 | -4.44 (inactive) | 1.07 | 0.61 | 1.56 | -0.823 (inactive) | 1.17 (inactive) | 2.88 (inactive) | 2.7 | 0.489 (inactive) | -0.178 | 1.14 | 1.15 | -0.027
O=c1cccc(-c2ccc(F)cc2)o1 | -0.227 | -0.0321 | -0.0455 | 0.255 | 0.607 | -0.219 | 1.08 | 0.855 (inactive) | 0.552 | 0.643 | 0.777 | -1.28 (inactive) | -0.0295 (inactive) | -0.313 (inactive) | -0.326 | -0.428 (inactive) | -0.0591 | 0.245 | 0.784 | 0.132
COCCOC(=O)N1C(=O)[C@@]2(c3cc(C#CCNC(N)=O)ccc31)[C@H](c1ccc(OCCO)cc1)N1[C@H](c3ccccc3)[C@H](c3ccccc3)OC(=O)[C@H]1[C@@H]2C(=O)NC[C@H](O)c1ccccc1 | -0.0349 | 0.907 | -0.0881 | 0.417 | 1.25 | 0.46 | 0.77 | 0.499 (inactive) | 0.506 | -0.215 | 1.57 | 2.3 (inactive) | 3.07 (inactive) | 4.91 (inactive) | 2.44 | 0.925 (inactive) | 0.19 | 1.1 | 1.06 | 0.0671
[N-]=[N+]=Nc1ccccc1C[C@]1(C(=O)O)N=C(c2ccc(OCCCO)cc2)O[C@H]1c1ccccc1N=[N+]=[N-] | 0.951 | 0.618 | 0.0857 | 0.619 | 1.23 | 1 | 1.04 | -1.57 (inactive) | 0.992 | 0.543 | 1.43 | -0.228 (inactive) | -0.896 (inactive) | -1.17 (inactive) | 3.05 | 0.814 (inactive) | 0.376 | -0.359 | 0.942 | 0.0729
COc1ccc(C#Cc2ccc3c(c2)[C@]2(C(=O)N3)[C@H](C(=O)N3CCCCCCC3)[C@H]3C(=O)O[C@H](c4ccccc4)[C@H](c4ccccc4)N3[C@@H]2c2ccc(O)cc2)cc1 | 2.46 | 0.578 | 0.102 | 0.295 | 0.97 | -0.234 | 1.24 | 0.626 (inactive) | 2.24 | 0.606 | 1.56 | -0.0118 (inactive) | 0.0345 (inactive) | 0.595 (inactive) | 3.12 | 0.209 (inactive) | 1 | 0.719 | 1.1 | 0.426
CCN(CC)c1ccc(N2CC=CC34O[C@@H]5/C=C\CCC(C)OC(=O)C5[C@H]3C(=O)N(C(C)CO)[C@@H]4C2=O)cc1 (stereo not given in full) | -0.0462 | -0.362 | -0.116 | -0.244 | -1.06 | 0.168 | -0.527 | 0.355 (inactive) | -0.293 | -0.652 | 0.41 | 0.217 (inactive) | -1.41 (inactive) | -0.0932 (inactive) | -0.139 | 1.13 (inactive) | -0.149 | 0.07 | -0.419 | -0.206
C=C(CCCC)C(=O)CC[C@@H](OC(=O)c1cccnc1)c1ccc(OCCO)cc1 | -0.449 | 0.887 | -0.0894 | 0.681 | 0.214 | 0.89 | 1.19 | 0.84 (inactive) | 0.204 | -0.0645 | 1.48 | -0.405 (inactive) | -2.22 (inactive) | -0.861 (inactive) | 1.18 | -0.288 (inactive) | -0.113 | 1.93 | 0.952 | -0.0828
